Data: PubChem BioAssay (NCATS)
Records with an inconclusive call do not appear. Where a call stands in place of a potency, no number is given. Calls of active or inactive are those of the source. Calls come from the whole dose curve; as a rule, active = well fitted inhibition curve with a large enough effect; inconclusive = small, poorly fitted or top-dose-only effect; inactive = flat fitted curve, though single readings scatter. Peptide text beside a SMILES is read from it.

Tested on: CP268
Test: qHTS profiling for inhibitors of Plasmodium falciparum proliferation (AID 504749); note: nearly all actives have a fitted effect of over 60% in size
Details: P. falciparum in erythrocytes, SYBR Green DNA, 72 h; series mostly up to 12.8 µM
Outline: (§1)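 Readout was DNA-dye fluorescence from lysed cultures, ex 485/em 535 nm. Parasitized red cells had grown 72 h with compound; data scaled between 0.29 uM artemisinin and DMSO wells and corrected using vehicle-only plates.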
Potency is the fitted concentration of half-maximal effect.

Row | SMILES | Potency
1 | CCC(C)C(=O)OC1CCC=C2C=CC(C)C(CCC3CC(O)CC(=O)O3)[C@@H]21 (some centres undefined) | inactive
2 | C[C@]1(c2ccccc2)OC(C(=O)O)=CC1=O | inactive
3 | OCC1OC([S-])[C@H](O)C(O)C1O.[Au+] (some centres undefined) | inactive
4 | COC(=O)N/N=C/C1=C[N+](=O)c2ccccc2[N+]1=O | inactive
5 | CN1CC(=O)N=C1N | inactive
6 | CNC1CC(N)[C@H](O)[C@@H](O[C@@H]2OC(CO)C3OC4(OC(C(N)CO)C(O)C(O)C4O)O[C@@H]3[C@H]2O)C1O (some centres undefined) | inactive
7 | COC1C=CO[C@@]2(C)Oc3c(C)c(O)c4c(O)c(c(C=NN5CCN(C)CC5)c(O)c4c3C2=O)NC(=O)/C(C)=C\C=CC(C)C(O)[C@@H](C)C(O)C(C)[C@H](OC(C)=O)C1C (some centres undefined) | 4.78 µM (active)
8 | CC(=O)N[C@@H]1C(O)OC(CO)C(O)C1O (some centres undefined) | inactive
9 | CCC(CCC(C)C1CCC2C3CC=C4CC(O)CC[C@@]4(C)C3CC[C@@]12C)C(C)C (some centres undefined) | inactive
10 | O=C1OC(CO)C(O)C(O)C1O (centres undefined) | inactive
11 | COc1ccc(CC(N)C(=O)NC2C(CO)OC(n3cnc4c(N(C)C)ncnc43)C2O)cc1 (centres undefined) | 1.51 µM (active)
12 | CCCC(=O)O[C@]1(C(=O)CO)CCC2[C@@H]3CCC4=CC(=O)CC[C@]4(C)C3C(O)C[C@]21C (some centres undefined) | inactive
13 | COC(=O)C(Cc1ccccc1)NC(=O)C(N)CC(=O)O (stereo not drawn) (H-Asp-Phe-OMe; configuration not given here) | inactive
14 | CC[C@@]12CCCN3CCc4c(n(c5ccccc45)[C@](O)(C(=O)OC)C1)C32 (some centres undefined) | inactive
15 | CC1(C)SC2C(N3C(=O)C(c4ccccc4)NC3(C)C)C(=O)N2C1C(=O)O (centres undefined) | inactive
16 | CC1CCC(C(C)C)C(=O)C1 (centres undefined) | inactive

Row | SMILES | Potency
17 | CC(=O)N[C@H](CC(C)C)C(=O)O | inactive
18 | CC(C)C1CCC(C(=O)NC(Cc2ccccc2)C(=O)O)CC1 (centres undefined) | inactive
19 | COc1ccc2cc(C(C)CO)ccc2c1 (centres undefined) | inactive
20 | COc1ccc2cc1Oc1ccc(cc1)CC1c3c(cc4c(c3Oc3cc5c(cc3OC)CCN(C)C5C2)OCO4)CCN1C (centres undefined) | 13.5 µM (active)
21 | CNC1C(OC2C(O[C@@H]3C(O)C(O)[C@@H](N=C(N)N)C(O)C3N=C(N)N)OC(C)[C@@]2(O)CO)OC(CO)C(O)C1O (some centres undefined) | inactive
22 | CC1C2CCC3C4CC=C5CC(N(C)C)CC[C@@]5(C)C4CC[C@@]32CN1C (some centres undefined) | inactive
23 | C[C@]12C=CC(=O)C=C1CCC1C2C(O)C[C@]2(C)C1CC[C@]2(O)C(=O)CO (some centres undefined) | inactive
24 | COc1ccc2c(c1)N(C[C@@H](C)CN(C)C)c1ccccc1S2 | inactive
25 | CCOC(=O)C1=CC(OC(CC)CC)C(NC(C)=O)C(N)C1 (centres undefined) | inactive
26 | CN(C)CCc1c[nH]c2ccc(CC3COC(=O)N3)cc12 (centres undefined) | inactive
27 | NCC1CCC(N)C(O[C@@H]2C(O)[C@H](O[C@H]3OC(CO)C(O)C(N)C3O)[C@@H](N)C[C@H]2N)O1 (some centres undefined) | inactive
28 | OCC1O[C@H](OC2C(CO)O[C@@](O)(CO)C2O)C(O)C(O)C1O (some centres undefined) | inactive
29 | CC1(C)OC2CO[C@]3(COS(N)(=O)=O)OC(C)(C)OC3C2O1 (some centres undefined) | inactive
30 | CC(=O)OC1CCC2C3CCc4cc(O)ccc4C3CCC12C (centres undefined) | inactive
31 | CN(C)CCCOC1C(C(O)CO)OC2OC(C)(C)O[C@@H]21 (some centres undefined) | inactive
32 | COc1cc(C2c3cc4c(cc3C(O[C@@H]3OC5COC(c6cccs6)OC5C(O)C3O)C3COC(=O)C23)OCO4)cc(OC)c1O (some centres undefined) | 4.26 µM (active)

Tested on: CP269
Test: as above
Details: P. falciparum in erythrocytes, SYBR Green DNA, 72 h; series mostly up to 12.8 µM
Outline: as §1

Row | SMILES | Potency
33 | CCC(C)C(=O)OC1CCC=C2C=CC(C)C(CCC3CC(O)CC(=O)O3)[C@@H]21 (some centres undefined) | inactive
34 | C[C@]1(c2ccccc2)OC(C(=O)O)=CC1=O | inactive
35 | OCC1OC([S-])[C@H](O)C(O)C1O.[Au+] (some centres undefined) | inactive
36 | COC(=O)N/N=C/C1=C[N+](=O)c2ccccc2[N+]1=O | inactive
37 | CN1CC(=O)N=C1N | inactive
38 | CNC1CC(N)[C@H](O)[C@@H](O[C@@H]2OC(CO)C3OC4(OC(C(N)CO)C(O)C(O)C4O)O[C@@H]3[C@H]2O)C1O (some centres undefined) | inactive
39 | COC1C=CO[C@@]2(C)Oc3c(C)c(O)c4c(O)c(c(C=NN5CCN(C)CC5)c(O)c4c3C2=O)NC(=O)/C(C)=C\C=CC(C)C(O)[C@@H](C)C(O)C(C)[C@H](OC(C)=O)C1C (some centres undefined) | 4.26 µM (active)
40 | CC(=O)N[C@@H]1C(O)OC(CO)C(O)C1O (some centres undefined) | inactive
41 | CCC(CCC(C)C1CCC2C3CC=C4CC(O)CC[C@@]4(C)C3CC[C@@]12C)C(C)C (some centres undefined) | inactive
42 | O=C1OC(CO)C(O)C(O)C1O (centres undefined) | inactive
43 | COc1ccc(CC(N)C(=O)NC2C(CO)OC(n3cnc4c(N(C)C)ncnc43)C2O)cc1 (centres undefined) | 0.757 µM (active)
44 | CCCC(=O)O[C@]1(C(=O)CO)CCC2[C@@H]3CCC4=CC(=O)CC[C@]4(C)C3C(O)C[C@]21C (some centres undefined) | inactive
45 | COC(=O)C(Cc1ccccc1)NC(=O)C(N)CC(=O)O (stereo not drawn) (H-Asp-Phe-OMe; configuration not given here) | inactive
46 | CC[C@@]12CCCN3CCc4c(n(c5ccccc45)[C@](O)(C(=O)OC)C1)C32 (some centres undefined) | inactive
47 | CC1(C)SC2C(N3C(=O)C(c4ccccc4)NC3(C)C)C(=O)N2C1C(=O)O (centres undefined) | inactive
48 | CC1CCC(C(C)C)C(=O)C1 (centres undefined) | inactive

Row | SMILES | Potency
49 | CC(=O)N[C@H](CC(C)C)C(=O)O | inactive
50 | CC(C)C1CCC(C(=O)NC(Cc2ccccc2)C(=O)O)CC1 (centres undefined) | inactive
51 | COc1ccc2cc(C(C)CO)ccc2c1 (centres undefined) | inactive
52 | COc1ccc2cc1Oc1ccc(cc1)CC1c3c(cc4c(c3Oc3cc5c(cc3OC)CCN(C)C5C2)OCO4)CCN1C (centres undefined) | 13.5 µM (active)
53 | CNC1C(OC2C(O[C@@H]3C(O)C(O)[C@@H](N=C(N)N)C(O)C3N=C(N)N)OC(C)[C@@]2(O)CO)OC(CO)C(O)C1O (some centres undefined) | inactive
54 | CC1C2CCC3C4CC=C5CC(N(C)C)CC[C@@]5(C)C4CC[C@@]32CN1C (some centres undefined) | inactive
55 | C[C@]12C=CC(=O)C=C1CCC1C2C(O)C[C@]2(C)C1CC[C@]2(O)C(=O)CO (some centres undefined) | inactive
56 | COc1ccc2c(c1)N(C[C@@H](C)CN(C)C)c1ccccc1S2 | inactive
57 | CCOC(=O)C1=CC(OC(CC)CC)C(NC(C)=O)C(N)C1 (centres undefined) | inactive
58 | CN(C)CCc1c[nH]c2ccc(CC3COC(=O)N3)cc12 (centres undefined) | inactive
59 | NCC1CCC(N)C(O[C@@H]2C(O)[C@H](O[C@H]3OC(CO)C(O)C(N)C3O)[C@@H](N)C[C@H]2N)O1 (some centres undefined) | inactive
60 | OCC1O[C@H](OC2C(CO)O[C@@](O)(CO)C2O)C(O)C(O)C1O (some centres undefined) | inactive
61 | CC1(C)OC2CO[C@]3(COS(N)(=O)=O)OC(C)(C)OC3C2O1 (some centres undefined) | inactive
62 | CC(=O)OC1CCC2C3CCc4cc(O)ccc4C3CCC12C (centres undefined) | inactive
63 | CN(C)CCCOC1C(C(O)CO)OC2OC(C)(C)O[C@@H]21 (some centres undefined) | inactive
64 | COc1cc(C2c3cc4c(cc3C(O[C@@H]3OC5COC(c6cccs6)OC5C(O)C3O)C3COC(=O)C23)OCO4)cc(OC)c1O (some centres undefined) | 1.69 µM (active)
